# In PubChem BioAssay AID1305 (SRMLSC, 2008):
# Among all 1,200 compounds or so, fewer than 10 were called active. The rule behind the calls is not given here. Only a sample is shown.
# Assay: 5-FOA growth of efflux-deficient control yeast, dose response, counter-screen for RAM network inhibitor project, S. cerevisiae, OD615 (AID 1305);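 note: plate controls were vehicle for no effect and reference inhibitor for full effect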
# Conditions: S. cerevisiae efflux-deficient reporter strain, 5-FOA growth OD615, 2 days, hits give high values; at 100 µM unless noted
row,SMILES,max inhibition
1,COc1ccc(C2C=C(c3ccc(Br)cc3)Nc3nc(NS(C)(=O)=O)nn32)cc1 (stereo unspecified),3.37% (inactive)
2,CCCNC(=O)OC[C@H]1O[C@H](CCO/N=C/[C@@H](NS(=O)(=O)c2ccc(C)cc2)[C@H](C)/C=C/CC(=O)OC)C=C[C@@H]1Oc1ccc(OC)cc1,1.46% [at 50 µM] (inactive)
3,Fc1ccc(CSc2nnc(-c3cc4c(s3)-c3ccccc3CC4)o2)cc1,4.57% (inactive)
4,O=C(CSc1nc(-c2ccccc2)cs1)Nc1cccc([N+](=O)[O-])c1,3.34% (inactive)
5,COc1ccc(OC)c(C2C3=C(N=c4s/c(=C\c5cccc(O)c5)c(=O)n42)c2ccccc2CC3)c1 (stereo unspecified),2.51% [setting not given] (inactive)
6,CCCC(C(=O)n1nc(C)cc1C)C(NS(=O)(=O)c1ccc(C)cc1)c1ccccc1 (stereo unspecified),2.29% [at 1.563 µM] (inactive)
7,O=C(NCc1ccccc1)[C@H]1C[C@@H]1[C@H](NP(=O)(c1ccccc1)c1ccccc1)c1ccccc1,2.82% (inactive)
8,COC(=O)c1ccc(C2C(Oc3ccccc3C)C(=O)N2CCc2ccc(OC)c(OC)c2)cc1 (stereo unspecified),3.17% (inactive)
9,CC1CCN(C(=S)c2ccc(-c3ccc(Cl)cc3Cl)o2)CC1,4.91% (inactive)
10,COc1ccc(/C=C/C(=O)OCC(=O)Nc2cccc(Oc3ccccc3)c2)c(OC)c1,3.76% (inactive)
11,COc1ccc(C)cc1NC(=O)C(Sc1ccccc1)c1ccccc1 (stereo unspecified),4.82% (inactive)
12,NS(=O)(=O)c1ccc(NC(=S)NC(=O)c2cccc(Br)c2)cc1,2.4% [at 1.563 µM] (inactive)
13,COc1ccc(C(=O)NC(=S)Nc2ccc(N3CCCC3)cc2)cc1OC,1.3% [setting not given] (inactive)
14,C=CCc1ccccc1OCC(=O)N/N=C/c1ccccc1OCC,1.41% (inactive)
15,Clc1ccccc1CSc1nnc(-c2ccco2)c(-c2ccco2)n1,7.87% (inactive)
16,O=C(NCc1ccccc1)C1=C[C@@H](C2CCCCC2)C[C@@H](OCc2ccc(CO)cc2)O1,5.02% (inactive)
17,CCOC(=O)c1c(C)nc2c(c1C)c(=O)oc1ccccc12,1.3% [at 25 µM] (inactive)
18,Cc1cccc(N2CCN(C(=O)c3cnn4c(C(F)F)cc(-c5ccccc5)nc34)CC2)c1C,2.51% (inactive)
19,Cc1ccc(CCC(=O)Nc2ncc(Cc3cc(Cl)ccc3Cl)s2)o1,2.81% (inactive)
20,O=C(CSCc1ccc(Br)cc1)Nc1ccc(S(=O)(=O)N2CCCCCC2)cc1,2.51% (inactive)
21,COC(=O)CCSc1cc([N+](=O)[O-])cc2c1c(C1OCCS1)nn2-c1ccccc1 (stereo unspecified),4.89% [at 12.5 µM] (inactive)
22,COc1ccc(OCCCn2cccc2/C=C2/C(=N)N3OC(C)=CC3=NC2=O)cc1,3.93% (inactive)
23,O=[N+]([O-])c1ccc2oc(-c3cccc(O)c3)nc2c1,5.09% [at 25 µM] (inactive)
24,CC(C)=CCCC1(C)C=Cc2c(ccc3c2[nH]c2cc(O)c(C)cc23)O1 (stereo unspecified),2.74% (inactive)
25,Cc1ccc(C(=O)c2c(NC(=O)c3ccccc3)sc(C)c2C)cc1,2.97% [setting not given] (inactive)
26,CSc1ccccc1-c1nnc(-c2ccc(Cl)cc2)o1,2.32% [at 50 µM] (inactive)
